For part of these data: Entries with a potency or affinity are not part of this list. Calls of active or inactive are those of the source.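 How the source made its calls, unless noted: active means primary screen hit whose fluorescence ratio, in both repeats, exceeds the weak agonist control mean by 3 SD; inactive means the rest.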
Columns and labels:
[1] = system: TRPC4 beta (transient receptor potential cation channel C4), mouse; assay: activators of mouse TRPC4 channel, confirmation, cell-based, Fluo4 calcium, HEK293 TRPC4beta/mu-opioid, duplicates, 10 µM (AID 2426;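 active means fluorescence ratio normalized to control raised more than 50% in primary screen plus both repeat runs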;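 on activation: percent rise of integrated ratio over buffer wells lacking compound which define 0%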); settings: Fluo4 calcium fluorescence, at 10 µM; active compounds read high
[2] = system: transient receptor potential cation channel C4 beta (TRPC4), mouse; assay: activators of mouse TRPC4 channel, confirmation, cell-based, second round, Fluo4, HEK293 TRPC4beta/mu-opioid, 1 µM (AID 2461;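 active means primary screen active and over 50% activation in each of two duplicate runs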); settings: Fluo4 calcium fluorescence, at 1 µM; active compounds read high
[3] = system: TRPC4 (transient receptor potential cation channel C4 beta), mouse; assay: positive allosteric modulators of mouse TRPC4, confirmation, cell-based, second round, Fluo-4, HEK293 TRPC4beta/mu-opioid, 1 µM (AID 2554); settings: DAMGO EC20, Fluo-4 calcium flux, at 1 µM; active compounds read high
[4] = system: TRPC4 beta (transient receptor potential cation channel C4), mouse; assay: positive allosteric modulators of mouse TRPC4, confirmation, cell-based, Fluo-4, HEK293 TRPC4beta/mu-opioid (AID 2555;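 active means primary screen hit whose calcium fluorescence ratio, in both repeats, exceeds the weak agonist control mean by 3 SD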); settings: DAMGO EC20, Fluo-4 calcium flux, at 10 µM; active compounds read high
[5] = molecular target: Short transient receptor potential channel 4 (Mus musculus) (UniProt Q9QUQ5); assay: inhibitors of mouse TRPC4 channel, confirmation, cell-based, Fluo4, HEK293 TRPC4beta/mu-opioid (AID 2636;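 active means calcium signal cut by more than 3 SD below the full-agonist control yet still positive, in both repeats and the earlier primary screen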); settings: DAMGO, Fluo4 calcium flux, at 10 µM; active compounds read high
[6] = molecular target: Short transient receptor potential channel 4 (Mus musculus) (UniProt Q9QUQ5); assay: inhibitors of mouse TRPC4 channel, confirmation, cell-based, second round, Fluo4, HEK293 TRPC4beta/mu-opioid, 1 µM (AID 2637;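 active means calcium signal ratio cut to more than 3 SD under the fully stimulated control mean yet still positive, in both repeats and the primary screen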); settings: Fluo4 calcium flux, DAMGO, at 1 µM; active compounds read high
[7] = molecular target: Short transient receptor potential channel 4 (Mus musculus) (UniProt Q9QUQ5); assay: mouse TRPC4 channel activators, dose response, cell-based, HEK293 TRPC4/mu-opioid, Fluo-4 calcium (AID 434937;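 active means primary screen activator hit with a dose response curve and TRPC4 channel activation at any tested dose; inactive means no activation, no dose response, or not a primary hit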)
[8] = molecular target: Short transient receptor potential channel 4 (Mus musculus) (UniProt Q9QUQ5); assay: TRPC4 positive allosteric modulators, dose response, cell-based, HEK293 TRPC4/mu-opioid, Fluo-4 calcium, EC20 DAMGO (AID 434941;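 active means earlier screen potentiator hit that boosts the TRPC4 ion channel at some dose, with a dose response; inactive means no potentiation, no dose response, or not a prior hit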;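 further: calcium entry triggered by an EC20 dose of DAMGO at the co-expressed mu-opioid receptor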)
[9] = molecular target: Short transient receptor potential channel 4 (Mus musculus) (UniProt Q9QUQ5); assay: mouse TRPC4 channel inhibitors, dose response, cell-based, HEK293 TRPC4/mu-opioid, Fluo-4 calcium (AID 434942;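 active means primary screen inhibitor hit that blocks the TRPC4 channel at some tested dose, yielding a dose curve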)
[10] = molecular target: Short transient receptor potential channel 6 (Mus musculus) (UniProt Q61143); assay: inhibition of mouse TRPC6 channel, confirmation, selectivity assay for TRPC4 inhibitor project, cell-based, HEK293, membrane potential dye, duplicate (AID 434948;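 active means active in primary screen and both duplicates, each dropping signal beyond three positive-control SD with fluorescence still positive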); settings: HEK293 TRPC6, membrane potential dye fluorescence, at 10 µM, stimulated with maximal-effect acetylcholine; active compounds read high
[11] = molecular target: Short transient receptor potential channel 6 (Mus musculus) (UniProt Q61143); assay: activation of mouse TRPC6 channel, confirmation, selectivity assay for TRPC4 activator project, cell-based, HEK293, membrane potential dye, duplicate (AID 434950;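 active means membrane potential signal rise above negative control mean plus 3 SD in both duplicates, also active in the earlier TRPC4 screen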;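 on activation: 0% = buffer only wells and 100% = acetylcholine maximal-effect wells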); settings: HEK293 TRPC6, membrane potential fluorescence, at 10 µM; active compounds read high
[12] = molecular target: Short transient receptor potential channel 6 (Mus musculus) (UniProt Q61143); assay: TRPC6 potentiation by TRPC4 potentiator hits, confirmation, selectivity assay for TRPC4 potentiator project, HEK293 cells, membrane potential dye, duplicate (AID 434952;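 active means compound raising the membrane signal above positive-control mean plus 3 SD in both repeats, and a primary screen hit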); settings: HEK293 TRPC6, membrane potential dye fluorescence, at 10 µM, maximal acetylcholine added after compound; active compounds read high
[13] = molecular target: Short transient receptor potential channel 4 (Mus musculus) (UniProt Q9QUQ5); assay: calcium flux activators in TRPC4/5HT1a cells, counter-screen for TRPC4 activator project, cell-based, second counter screen, HEK293 TRPC4/5HT1a, Fluo-4 (AID 434977;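 active means calcium signal rise above buffer-control mean plus 5 SD in both duplicates, and also a hit in the primary screen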;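 on activation: plate controls were assay buffer for no effect and maximal serotonin response for full effect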); settings: Fluo-4 calcium flux, at 10 µM; active compounds read high
[14] = calcium flux inhibitors in TRPC4/5HT1a cells, confirmation, counter-screen for TRPC4 inhibitor project, cell-based, second counter screen, HEK293 TRPC4/5HT1a, Fluo-4 (AID 434978;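 active means primary screen active whose calcium signal fell more than 3 SD beyond the full-serotonin control mean in both duplicate plates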;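 further: serotonin given first at submaximal then at maximal dose after compound preincubation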); settings: Fluo-4 calcium flux, at 10 µM, serotonin added to trigger calcium flux; active compounds read high
[15] = system: TRPC4 (mouse), co-expressed with 5HT1a in HEK293; assay: calcium flux potentiators in TRPC4/5HT1a cells, confirmation, counter-screen for TRPC4 potentiator project, cell-based, second counter screen, HEK293 TRPC4/5HT1a, Fluo-4 (AID 434979;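 active means signal rise over 3 SD above mean of control wells given weak agonist, in both repeats and first screen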); settings: Fluo-4 calcium flux, at 10 µM, serotonin added at its EC20 dose; active compounds read high
[16] = calcium flux activation in mu-opioid HEK293 cells, confirmation, counter-screen for TRPC4 activator project, cell-based, HEK293 mu-opioid receptor line (AID 449723;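 active means hit in primary screen, with calcium signal over 5 SD above buffer well mean in both duplicates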;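 further: counter screen cells carry the mu-opioid receptor alone and lack TRPC4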); settings: Fluo-4 calcium fluorescence, at 10 µM; active compounds read high
[17] = calcium flux enhancement in mu-opioid HEK293 cells, confirmation, counter-screen for TRPC4 allosteric potentiator project, cell-based, HEK293 mu-opioid receptor line (AID 449724;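 active means calcium signal rise more than 3 SD above the low-dose agonist control mean, in both duplicate plates and the primary screen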); settings: Fluo-4 calcium flux, at 10 µM, compound added before EC20 DAMGO stimulus; active compounds read high

Chain of Short transient receptor potential channel 6 (Mus musculus) (Q61143 whole entry, looked up): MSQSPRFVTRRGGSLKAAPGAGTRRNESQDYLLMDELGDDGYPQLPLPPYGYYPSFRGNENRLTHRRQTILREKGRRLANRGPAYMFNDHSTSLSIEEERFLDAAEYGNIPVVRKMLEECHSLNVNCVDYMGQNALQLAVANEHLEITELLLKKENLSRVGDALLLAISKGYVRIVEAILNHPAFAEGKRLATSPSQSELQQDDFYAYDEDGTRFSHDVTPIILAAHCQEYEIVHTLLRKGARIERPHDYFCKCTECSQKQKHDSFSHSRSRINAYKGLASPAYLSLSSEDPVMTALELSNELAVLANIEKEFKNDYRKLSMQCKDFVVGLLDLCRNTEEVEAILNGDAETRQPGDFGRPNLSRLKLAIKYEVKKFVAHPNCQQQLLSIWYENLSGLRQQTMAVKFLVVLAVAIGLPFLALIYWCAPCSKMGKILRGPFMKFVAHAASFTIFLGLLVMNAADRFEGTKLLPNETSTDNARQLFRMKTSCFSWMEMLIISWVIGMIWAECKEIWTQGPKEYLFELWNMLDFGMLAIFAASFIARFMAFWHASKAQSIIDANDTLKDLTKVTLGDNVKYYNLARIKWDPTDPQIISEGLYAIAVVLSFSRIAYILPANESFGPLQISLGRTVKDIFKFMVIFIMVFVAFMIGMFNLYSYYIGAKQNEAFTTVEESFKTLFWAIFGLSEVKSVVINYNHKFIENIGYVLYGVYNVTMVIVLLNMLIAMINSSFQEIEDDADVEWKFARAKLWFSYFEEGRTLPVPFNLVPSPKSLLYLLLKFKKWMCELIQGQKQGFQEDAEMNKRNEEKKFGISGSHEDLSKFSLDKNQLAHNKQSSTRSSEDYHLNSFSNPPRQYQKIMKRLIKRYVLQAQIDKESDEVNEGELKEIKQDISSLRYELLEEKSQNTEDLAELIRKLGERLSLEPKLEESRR
Chain of Short transient receptor potential channel 4 (Mus musculus) (Q9QUQ5 whole entry, looked up): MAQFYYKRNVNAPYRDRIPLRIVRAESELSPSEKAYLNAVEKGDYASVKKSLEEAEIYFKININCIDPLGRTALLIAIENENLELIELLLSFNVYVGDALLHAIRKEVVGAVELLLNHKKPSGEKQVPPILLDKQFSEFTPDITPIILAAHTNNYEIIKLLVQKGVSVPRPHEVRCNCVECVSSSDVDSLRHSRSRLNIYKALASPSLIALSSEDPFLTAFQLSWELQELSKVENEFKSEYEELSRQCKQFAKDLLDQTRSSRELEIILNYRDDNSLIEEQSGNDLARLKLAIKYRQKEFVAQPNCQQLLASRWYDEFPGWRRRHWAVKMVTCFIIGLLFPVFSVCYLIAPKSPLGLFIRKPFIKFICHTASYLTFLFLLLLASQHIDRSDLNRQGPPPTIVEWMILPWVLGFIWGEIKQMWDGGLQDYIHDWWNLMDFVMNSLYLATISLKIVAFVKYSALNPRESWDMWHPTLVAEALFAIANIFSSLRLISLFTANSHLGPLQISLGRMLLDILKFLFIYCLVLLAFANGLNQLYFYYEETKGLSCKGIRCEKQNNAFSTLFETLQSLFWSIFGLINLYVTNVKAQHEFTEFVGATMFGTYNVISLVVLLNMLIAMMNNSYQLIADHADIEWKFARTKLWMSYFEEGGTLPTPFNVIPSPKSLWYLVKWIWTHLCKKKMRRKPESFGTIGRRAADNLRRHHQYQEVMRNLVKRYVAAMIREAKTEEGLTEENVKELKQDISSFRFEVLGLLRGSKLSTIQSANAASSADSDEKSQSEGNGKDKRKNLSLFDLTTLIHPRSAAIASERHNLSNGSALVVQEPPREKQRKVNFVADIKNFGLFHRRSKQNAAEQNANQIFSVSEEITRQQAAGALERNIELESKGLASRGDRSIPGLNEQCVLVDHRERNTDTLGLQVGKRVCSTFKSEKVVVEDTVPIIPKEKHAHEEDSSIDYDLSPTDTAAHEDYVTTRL

Cc1cc(Cl)cc(C)c1OCCCCCn1ccnc1
active: activation [1] 88% | activation [11] 47% | activation [13] 34%
inactive: outcome [2] | outcome [3] | outcome [4] | outcome [5] | outcome [6] | outcome [7] | outcome [8] | outcome [9] | outcome [10] | outcome [12] | outcome [14] | outcome [15] | outcome [16] | outcome [17]

CN(C)CCCOC(=O)c1ccc(Cl)cc1Cl
inactive: outcome [1] | outcome [2] | outcome [5] | outcome [6] | outcome [7] | outcome [8] | outcome [9] | outcome [10] | outcome [11] | outcome [12] | outcome [13] | outcome [14] | outcome [16] | outcome [17]
active: potentiation [3] 16% | potentiation [4] 8% | potentiation [15] 18.3%

O=S(=O)(NCCSc1nnc(-c2ccco2)n1-c1ccccc1)c1ccccc1
inactive: outcome [1] | outcome [2] | outcome [3] | outcome [4] | outcome [5] | outcome [6] | outcome [7] | outcome [8] | outcome [9] | outcome [10] | outcome [11] | outcome [12] | outcome [13] | outcome [14] | outcome [15] | outcome [16] | outcome [17]

CC(=O)Nc1nc(-c2ccc3c(c2)CCN3C(=O)C2CC2)c(C)s1
inactive: outcome [1] | outcome [2] | outcome [3] | outcome [4] | outcome [5] | outcome [6] | outcome [7] | outcome [8] | outcome [9] | outcome [10] | outcome [11] | outcome [12] | outcome [13] | outcome [14] | outcome [15] | outcome [16] | outcome [17]

Cc1ccc(Cl)c(OCCN2CCCC(C)C2)c1 (stereo not given)
active: potentiation [3] 25% | potentiation [15] 7.06%
inactive: outcome [1] | outcome [2] | outcome [4] | outcome [5] | outcome [6] | outcome [7] | outcome [8] | outcome [9] | outcome [10] | outcome [11] | outcome [12] | outcome [13] | outcome [14] | outcome [16] | outcome [17]

CCCCCCc1cc2cc(-c3nnc(-c4cc(OC)c(OC)c(OC)c4)o3)c(=O)oc2cc1O
inactive: outcome [1] | outcome [2] | outcome [3] | outcome [5] | outcome [6] | outcome [7] | outcome [8] | outcome [9] | outcome [10] | outcome [11] | outcome [12] | outcome [13] | outcome [14] | outcome [16]
active: potentiation [4] 37% | potentiation [15] 16.1% | activation [17] 4130%

N=c1c2c(n(Cc3ccc(Br)cc3)c3c1CCC3)CCCC2
inactive: outcome [1] | outcome [2] | outcome [3] | outcome [4] | outcome [5] | outcome [6] | outcome [7] | outcome [8] | outcome [9] | outcome [10] | outcome [11] | outcome [12] | outcome [13] | outcome [14] | outcome [15] | outcome [16] | outcome [17]

O=c1c2ccccc2nc(SCc2nc3ccccc3s2)n1CCCO
inactive: outcome [1] | outcome [2] | outcome [3] | outcome [4] | outcome [5] | outcome [6] | outcome [7] | outcome [8] | outcome [9] | outcome [10] | outcome [11] | outcome [12] | outcome [13] | outcome [14] | outcome [15] | outcome [16] | outcome [17]

O=C(Nc1ccc(F)cc1)Nc1cc(S(=O)(=O)N2CCOCC2)ccc1N1CCCC1
inactive: outcome [1] | outcome [2] | outcome [3] | outcome [5] | outcome [6] | outcome [7] | outcome [8] | outcome [9] | outcome [10] | outcome [11] | outcome [12] | outcome [13] | outcome [14] | outcome [16] | outcome [17]
active: potentiation [4] 53% | potentiation [15] 33%

Cc1ccc(/C=N/NC(=O)C2COc3ccccc3O2)s1 (stereo not given)
inactive: outcome [1] | outcome [2] | outcome [3] | outcome [4] | outcome [5] | outcome [6] | outcome [7] | outcome [8] | outcome [9] | outcome [10] | outcome [11] | outcome [12] | outcome [13] | outcome [14] | outcome [16] | outcome [17]
active: potentiation [15] 22.2%

CCOCCCNCc1ccc(OCc2ccccc2Cl)cc1
inactive: outcome [1] | outcome [2] | outcome [3] | outcome [4] | outcome [5] | outcome [6] | outcome [7] | outcome [8] | outcome [9] | outcome [10] | outcome [11] | outcome [12] | outcome [13] | outcome [14] | outcome [15] | outcome [16] | outcome [17]

CCOc1ccc2nc(N3CCCC(C(=O)NCC4CCCO4)C3)sc2c1 (stereo not given)
inactive: outcome [1] | outcome [2] | outcome [3] | outcome [4] | outcome [5] | outcome [6] | outcome [7] | outcome [8] | outcome [9] | outcome [10] | outcome [11] | outcome [12] | outcome [13] | outcome [14] | outcome [15] | outcome [16] | outcome [17]

COc1ccc(CNCC(O)(c2ccccc2)c2ccccc2)cc1OC
inactive: outcome [1] | outcome [2] | outcome [3] | outcome [4] | outcome [5] | outcome [6] | outcome [7] | outcome [8] | outcome [9] | outcome [10] | outcome [11] | outcome [12] | outcome [13] | outcome [14] | outcome [15] | outcome [16] | outcome [17]

OC(CNCCc1ccc(C(F)(F)F)cc1)COc1ccc2ccccc2c1 (stereo not given)
inactive: outcome [1] | outcome [2] | outcome [3] | outcome [4] | outcome [5] | outcome [6] | outcome [7] | outcome [8] | outcome [9] | outcome [10] | outcome [11] | outcome [12] | outcome [13] | outcome [14] | outcome [15] | outcome [16] | outcome [17]

O=C1CCCC(=O)N1c1ccc(N2CCN(c3ccc([N+](=O)[O-])cc3)CC2)c([N+](=O)[O-])c1
inactive: outcome [1] | outcome [2] | outcome [3] | outcome [5] | outcome [6] | outcome [7] | outcome [8] | outcome [9] | outcome [10] | outcome [11] | outcome [12] | outcome [13] | outcome [14] | outcome [16] | outcome [17]
active: potentiation [4] 11% | potentiation [15] 14.9%
